{"source": "PubChem BioAssay (NCATS)", "note": "Inconclusive results are not listed. Entries that show only a call come without a potency. Active and inactive are the calls of the source. Calls follow the shape of the dose curve; as a rule, active = well fitted curve in the direction sought with a large enough effect; inconclusive = small, poorly fitted or top-dose-only effect, or another doubt; inactive = no such curve, though single readings can be large; an effect the other way counts as inactive or inconclusive.", "data": [{"target": "Glutaminase kidney isoform, mitochondrial (Homo sapiens) (UniProt O94925)", "sequence (O94925 whole entry, looked up, canonical isoform)": "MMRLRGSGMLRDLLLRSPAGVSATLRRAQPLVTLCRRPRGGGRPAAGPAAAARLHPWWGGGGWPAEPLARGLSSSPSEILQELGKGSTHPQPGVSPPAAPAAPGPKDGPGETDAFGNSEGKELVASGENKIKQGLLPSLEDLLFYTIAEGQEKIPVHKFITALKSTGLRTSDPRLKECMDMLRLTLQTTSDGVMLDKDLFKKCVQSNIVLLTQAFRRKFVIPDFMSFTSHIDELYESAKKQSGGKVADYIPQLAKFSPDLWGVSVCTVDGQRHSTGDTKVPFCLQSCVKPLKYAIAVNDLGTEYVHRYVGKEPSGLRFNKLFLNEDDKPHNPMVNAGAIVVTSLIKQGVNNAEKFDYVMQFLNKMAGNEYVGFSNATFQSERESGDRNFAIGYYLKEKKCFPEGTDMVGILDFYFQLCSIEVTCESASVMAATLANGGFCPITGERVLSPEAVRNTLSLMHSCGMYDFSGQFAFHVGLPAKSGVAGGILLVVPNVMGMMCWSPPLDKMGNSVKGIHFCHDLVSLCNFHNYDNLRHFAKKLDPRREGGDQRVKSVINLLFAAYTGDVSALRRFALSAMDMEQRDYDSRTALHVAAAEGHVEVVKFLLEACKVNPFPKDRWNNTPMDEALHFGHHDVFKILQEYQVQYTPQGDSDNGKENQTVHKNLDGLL", "assay": "qHTS for Inhibitors of Glutaminase (GLS): LOPAC Validation (AID 624146);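 also: glutamate product detected by oxidase and peroxidase coupled Amplex red fluorescence gain; nearly all actives have a fitted effect of over 60% in size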", "settings": "glutaminase enzyme activity inhibition; series mostly up to 46.1 µM", "in_short": "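Glutamate formation by hKGA was monitored fluorometrically using coupled glutamate oxidase, HRP and Amplex Red. Substrate was added as 1 mM L-glutamine solution; incubation was 30 min at RT after an initial read.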", "values": [{"molecule": "O=C1Cc2cc(CCN3CCN(c4nsc5ccccc45)CC3)c(Cl)cc2N1", "Potency": "inactive"}, {"molecule": "CN(C)C(=O)C(CCN1CCC(O)(c2ccc(Cl)cc2)CC1)(c1ccccc1)c1ccccc1", "Potency": "inactive"}, {"molecule": "Cc1cn([C@H]2C[C@H](N=[N+]=[N-])[C@@H](CO)O2)c(=O)[nH]c1=O", "Potency": "inactive"}, {"molecule": "COc1cc2nc(N(C)CCCNC(=O)C3CCCO3)nc(N)c2cc1OC", "note": "(configuration not stated)", "Potency": "inactive"}, {"molecule": "CCc1cccc2c3c([nH]c12)C(CC)(CC(=O)O)OCC3", "note": "(configuration not stated)", "Potency": "inactive"}, {"molecule": "Nc1ccn([C@H]2CC[C@@H](CO)O2)c(=O)n1", "Potency": "inactive"}, {"molecule": "CC1COc2c(N3CCN(C)CC3)c(F)cc3c(=O)c(C(=O)O)cn1c23", "note": "(configuration not stated)", "Potency": "inactive"}, {"molecule": "CC(COc1ccccc1)N(CCCl)Cc1ccccc1", "note": "(configuration not stated)", "Potency": "inactive"}, {"molecule": "Nc1c2c(nc3ccccc13)CCCC2", "Potency": "inactive"}, {"molecule": "COc1ccc2c(c1)c(CC(=O)O)c(C)n2C(=O)c1ccc(Cl)cc1", "Potency": "inactive"}, {"molecule": "Cc1ccccc1N1C(=O)c2cc(S(N)(=O)=O)c(Cl)cc2NC1C", "note": "(configuration not stated)", "Potency": "inactive"}, {"molecule": "COc1cc2nc(N3CCN(C(=O)c4ccco4)CC3)nc(N)c2cc1OC", "Potency": "inactive"}, {"molecule": "COc1cc2c(c(OC)c1OC)-c1ccc(OC)c(=O)cc1[C@@H](NC(C)=O)CC2", "Potency": "inactive"}, {"molecule": "CC(C(=O)O)c1cccc(C(=O)c2ccccc2)c1", "note": "(configuration not stated)", "Potency": "inactive"}, {"molecule": "Fc1ccc([C@@H]2CCNC[C@H]2COc2ccc3c(c2)OCO3)cc1", "Potency": "inactive"}, {"molecule": "CN1C2CCC1CC(OC(=O)C(CO)c1ccccc1)C2", "note": "(configuration not stated)", "Potency": "inactive"}, {"molecule": "CN1CCC(=C2c3ccccc3C=Cc3ccccc32)CC1", "Potency": "inactive"}, {"molecule": "NC12CC3CC(CC(C3)C1)C2", "Potency": "inactive"}, {"molecule": "CN(C)CCCN1c2ccccc2CCc2ccc(Cl)cc21", "Potency": "inactive"}, {"molecule": "CC(C)C(=O)Nc1ccc([N+](=O)[O-])c(C(F)(F)F)c1", "Potency": "inactive"}, {"molecule": "Clc1ccc(C(c2ccccc2Cl)C(Cl)Cl)cc1", "note": "(configuration not stated)", "Potency": "inactive"}, {"molecule": "O=c1[nH]cc(F)c(=O)[nH]1", "Potency": "inactive"}, {"molecule": "O=C(C1CCCCC1)N1CC(=O)N2CCc3ccccc3C2C1", "note": "(configuration not stated)", "Potency": "inactive"}, {"molecule": "COc1ccc(C2CNC(=O)C2)cc1OC1CCCC1", "note": "(configuration not stated)", "Potency": "inactive"}, {"molecule": "CN(C)CCC=C1c2ccccc2C=Cc2ccccc21", "Potency": "inactive"}, {"molecule": "OCCN1CCN(CCCN2c3ccccc3Sc3ccc(C(F)(F)F)cc32)CC1", "Potency": "inactive"}]}, {"tested_on": "not listed separately", "assay": "qHTS of Trypanosoma Brucei Inhibitors: LOPAC Validation (AID 624147)", "settings": "purified enzyme assay, luminescence, 45 min; series mostly up to 57.5 µM", "in_short": "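Activity of T. brucei pyruvate kinase was followed by Kinase-Glo Plus luminescence after the enzyme reacted 45 min at room temperature with 130 uM ADP (final) and substrate. Test compounds were added before ADP at multiple concentrations.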", "values": [{"molecule": "CN(C)C(=O)C(CCN1CCC(O)(c2ccc(Cl)cc2)CC1)(c1ccccc1)c1ccccc1", "Potency": "inactive"}, {"molecule": "COc1cc2nc(N(C)CCCNC(=O)C3CCCO3)nc(N)c2cc1OC", "note": "(configuration not stated)", "Potency": "inactive"}, {"molecule": "CN1CCN(CCCN2c3ccccc3Sc3ccc(Cl)cc32)CC1", "Potency": "inactive"}, {"molecule": "CCc1cccc2c3c([nH]c12)C(CC)(CC(=O)O)OCC3", "note": "(configuration not stated)", "Potency": "inactive"}, {"molecule": "CC1COc2c(N3CCN(C)CC3)c(F)cc3c(=O)c(C(=O)O)cn1c23", "note": "(configuration not stated)", "Potency": "inactive"}, {"molecule": "CC(COc1ccccc1)N(CCCl)Cc1ccccc1", "note": "(configuration not stated)", "Potency": "inactive"}, {"molecule": "COc1cc2nc(N3CCN(C(=O)c4ccco4)CC3)nc(N)c2cc1OC", "Potency": "inactive"}, {"molecule": "COc1cc2c(c(OC)c1OC)-c1ccc(OC)c(=O)cc1[C@@H](NC(C)=O)CC2", "Potency": "inactive"}, {"molecule": "CCC1(C)CC(=O)NC1=O", "note": "(configuration not stated)", "Potency": "inactive"}, {"molecule": "CN(C)CCCN1c2ccccc2CCc2ccc(Cl)cc21", "Potency": "inactive"}, {"molecule": "CC(C)C(=O)Nc1ccc([N+](=O)[O-])c(C(F)(F)F)c1", "Potency": "inactive"}, {"molecule": "Clc1ccc(C(c2ccccc2Cl)C(Cl)Cl)cc1", "note": "(configuration not stated)", "Potency": "inactive"}, {"molecule": "O=c1[nH]cc(F)c(=O)[nH]1", "Potency": "inactive"}, {"molecule": "COc1ccc(C2CNC(=O)C2)cc1OC1CCCC1", "note": "(configuration not stated)", "Potency": "inactive"}]}, {"target": "Glucagon-like peptide 1 receptor (Homo sapiens) (UniProt P43220)", "sequence (P43220 whole entry, looked up)": "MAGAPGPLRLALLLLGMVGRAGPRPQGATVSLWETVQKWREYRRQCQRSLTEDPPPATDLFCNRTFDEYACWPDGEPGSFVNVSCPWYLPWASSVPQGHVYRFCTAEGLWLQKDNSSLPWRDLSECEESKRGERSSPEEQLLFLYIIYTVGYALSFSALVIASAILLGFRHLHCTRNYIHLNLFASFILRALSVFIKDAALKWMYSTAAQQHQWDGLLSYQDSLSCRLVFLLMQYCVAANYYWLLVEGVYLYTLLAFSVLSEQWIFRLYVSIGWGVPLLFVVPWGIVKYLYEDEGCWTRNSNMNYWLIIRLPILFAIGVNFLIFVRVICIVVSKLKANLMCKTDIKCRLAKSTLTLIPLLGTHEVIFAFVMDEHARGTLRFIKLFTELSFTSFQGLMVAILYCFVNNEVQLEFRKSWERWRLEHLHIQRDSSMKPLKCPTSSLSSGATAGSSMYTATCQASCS", "assay": "qHTS of GLP-1 Receptor Agonists: LOPAC Validation (AID 624148); also: potency is read from the fitted curve at half-maximal effect", "settings": "GLP-1R agonist cell assay; series mostly up to 46.1 µM", "in_short": "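HEK293 cells stably co-expressing GLP-1R and a cAMP-responsive luciferase reporter, plated 12 hours before compound, then incubated 4-6 hr at 37 deg C. Luminescence read 12 min after detection reagent.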", "values": [{"molecule": "O=C1Cc2cc(CCN3CCN(c4nsc5ccccc45)CC3)c(Cl)cc2N1", "Potency": "inactive"}, {"molecule": "CN(C)C(=O)C(CCN1CCC(O)(c2ccc(Cl)cc2)CC1)(c1ccccc1)c1ccccc1", "Potency": "inactive"}, {"molecule": "Cc1cn([C@H]2C[C@H](N=[N+]=[N-])[C@@H](CO)O2)c(=O)[nH]c1=O", "Potency": "inactive"}, {"molecule": "COc1cc2nc(N(C)CCCNC(=O)C3CCCO3)nc(N)c2cc1OC", "note": "(configuration not stated)", "Potency": "inactive"}, {"molecule": "CN1CCN(CCCN2c3ccccc3Sc3ccc(Cl)cc32)CC1", "Potency": "inactive"}, {"molecule": "C[C@H]1c2cccc(O)c2C(O)=C2C(=O)[C@]3(O)C(O)=C(C(N)=O)C(=O)[C@@H](N(C)C)[C@@H]3[C@@H](O)[C@@H]21", "Potency": "inactive"}, {"molecule": "Cn1c(=O)c2[nH]cnc2n(C)c1=O", "Potency": "inactive"}, {"molecule": "CCc1cccc2c3c([nH]c12)C(CC)(CC(=O)O)OCC3", "note": "(configuration not stated)", "Potency": "inactive"}, {"molecule": "Nc1ccn([C@H]2CC[C@@H](CO)O2)c(=O)n1", "Potency": "inactive"}, {"molecule": "CC1COc2c(N3CCN(C)CC3)c(F)cc3c(=O)c(C(=O)O)cn1c23", "note": "(configuration not stated)", "Potency": "inactive"}, {"molecule": "CC(COc1ccccc1)N(CCCl)Cc1ccccc1", "note": "(configuration not stated)", "Potency": "inactive"}, {"molecule": "Nc1c2c(nc3ccccc13)CCCC2", "Potency": "inactive"}, {"molecule": "COc1ccc2c(c1)c(CC(=O)O)c(C)n2C(=O)c1ccc(Cl)cc1", "Potency": "inactive"}, {"molecule": "Cc1ccccc1N1C(=O)c2cc(S(N)(=O)=O)c(Cl)cc2NC1C", "note": "(configuration not stated)", "Potency": "inactive"}, {"molecule": "COc1cc2nc(N3CCN(C(=O)c4ccco4)CC3)nc(N)c2cc1OC", "Potency": "inactive"}, {"molecule": "COc1cc2c(c(OC)c1OC)-c1ccc(OC)c(=O)cc1[C@@H](NC(C)=O)CC2", "Potency": "inactive"}, {"molecule": "NC(CO)C(=O)NNCc1ccc(O)c(O)c1O", "note": "(configuration not stated)", "Potency": "inactive"}, {"molecule": "CC(C(=O)O)c1cccc(C(=O)c2ccccc2)c1", "note": "(configuration not stated)", "Potency": "inactive"}, {"molecule": "Fc1ccc([C@@H]2CCNC[C@H]2COc2ccc3c(c2)OCO3)cc1", "Potency": "inactive"}, {"molecule": "CCC1(C)CC(=O)NC1=O", "note": "(configuration not stated)", "Potency": "inactive"}, {"molecule": "CN1CCC(=C2c3ccccc3C=Cc3ccccc32)CC1", "Potency": "inactive"}, {"molecule": "NC12CC3CC(CC(C3)C1)C2", "Potency": "inactive"}, {"molecule": "CN(C)CCCN1c2ccccc2CCc2ccc(Cl)cc21", "Potency": "inactive"}, {"molecule": "CC(C)C(=O)Nc1ccc([N+](=O)[O-])c(C(F)(F)F)c1", "Potency": "inactive"}, {"molecule": "CN1CCC(=C2c3ccccc3CC(=O)c3sccc32)CC1", "Potency": "inactive"}, {"molecule": "Clc1ccc(C(c2ccccc2Cl)C(Cl)Cl)cc1", "note": "(configuration not stated)", "Potency": "inactive"}, {"molecule": "COc1ccccc1N1CCN(CC(O)COc2cccc3ccccc23)CC1", "note": "(configuration not stated)", "Potency": "inactive"}, {"molecule": "O=c1[nH]cc(F)c(=O)[nH]1", "Potency": "inactive"}, {"molecule": "O=C(C1CCCCC1)N1CC(=O)N2CCc3ccccc3C2C1", "note": "(configuration not stated)", "Potency": "inactive"}, {"molecule": "COc1ccc(C2CNC(=O)C2)cc1OC1CCCC1", "note": "(configuration not stated)", "Potency": "0.0461 µM (active)"}, {"molecule": "CN(C)CCC=C1c2ccccc2C=Cc2ccccc21", "Potency": "inactive"}, {"molecule": "OCCN1CCN(CCCN2c3ccccc3Sc3ccc(C(F)(F)F)cc32)CC1", "Potency": "inactive"}]}]}
